Assay results published in PubChem BioAssay (NCATS).
The source made the active and inactive calls. The call rests on the fitted dose curve.

target: Tumor susceptibility gene 101 protein (Homo sapiens) (UniProt Q99816); assay: qHTS Validation Assay for Iinhibitors of HIV-1 Budding by Blocking the Interaction of PTAP/TSG101 (AID 485342); conditions: TSG101-PTAP binding, fluorescence polarization, 4-point titration; series mostly up to 115 µM; fluorescence change: at the top concentration; further: 0% is about no effect
Sequence (Q99816 whole entry, looked up): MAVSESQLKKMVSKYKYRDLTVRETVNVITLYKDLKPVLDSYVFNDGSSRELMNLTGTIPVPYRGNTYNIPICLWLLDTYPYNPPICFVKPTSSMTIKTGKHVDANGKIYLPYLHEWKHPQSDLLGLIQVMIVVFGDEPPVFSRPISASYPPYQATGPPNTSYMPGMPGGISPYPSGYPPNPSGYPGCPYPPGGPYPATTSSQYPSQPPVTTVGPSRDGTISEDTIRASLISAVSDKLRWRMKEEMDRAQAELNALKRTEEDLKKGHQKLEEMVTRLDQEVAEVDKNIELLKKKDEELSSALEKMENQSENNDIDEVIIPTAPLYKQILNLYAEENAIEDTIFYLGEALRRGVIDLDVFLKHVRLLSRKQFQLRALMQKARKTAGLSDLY
Text: NIH Molecular Libraries Probe Production Network [MLPCN]
NIH Chemical Genomics Center [NCGC]
PI Name: Dr. Eric Freed, NCI
Stages of the HIV-1 replication cycle, specifically virus assembly and release, provide underexploited targets for the development of novel antiviral inhibitors. The late stages of HIV-1 replication are mediated by the Gag precursor protein, Pr55Gag. Expression of Pr55Gag is both necessary and sufficient for the production of virus-like particles from Gag-expressing cells. The Gag protein hijacks key host proteins involved in endocytic machinery of the host cell to promote endosomal processing and viral budding. The budding process requires a direct interaction between a […] (PTAP) motif in the p6 domain of Gag and the cellular endosomal sorting protein known as Tsg101. In this way, the Gag PTAP motif promotes the host cells to recruit viral particles to the plasma membrane where the new viral particles are released, effectively turning the host cells into viral factories. A fluorescence anisotropy assay has been developed to quantitatively measure the PTAP-Tsg101 interaction which can be used to screen for inhibitors of this interaction.
NCGC Assay Protocol Summary:
Two uL of the Tsg101 binding domain in buffer (10 mM HEPES pH 7.5; 0.15 M NaCl, 0.01% Tween 20; 3 mM EDTA;0.1 mM TCEP) was dispensed into Greiner black MB 1536-well plates (final concentration 10 uM). Then, 23 nL of compounds or DMSO were delivered to each well using a pin tool. Finally, 2 uL of a FITC-labeled peptide containing the PTAP motif (1) in the same buffer was dispensed (50 nM final concentration) and the binding was allowed to proceed for 20 min. at r.t. Fluorescent polarization was determined using FITC excitation and polarized emission filters on a Perkin Elmer Viewlux.
Keywords: Tsg101, PTAP, Gag, HIV, fluorescent polarization, MLSMR, MLPCN, NIH Roadmap, qHTS, NCGC

SMILES | fluorescence change
C[C@@H]1O[C@@H](O[C@H]2C[C@@H](O)[C@]3(CO)[C@@H]4C(CC[C@]3(O)C2)[C@@]2(O)CC[C@H]([C@@H]3COC(=O)C3)[C@@]2(C)C[C@H]4O)[C@H](O)[C@H](O)[C@H]1O (stereo not given in full) | 4.01% (inactive)
NCC(O)c1cc(O)c(O)cc1F (stereo not given) | 4.17% (inactive)
c1ccc2cc(CC3=NCCN3)ccc2c1 | 1.46% (inactive)
C=CCN1CCC23c4c5ccc(O)c4O[C@H]2C(=O)CC[C@@]3(O)C1C5 (stereo not given in full) | 2.98% (inactive)
CN(C(=O)Cc1ccc(Cl)c(Cl)c1)C(CN1CCCC1)c1cccc(OCC(=O)O)c1 (stereo not given) | -1.99% (inactive)
Nc1ccc(CCN2CCN(c3cccc(C(F)(F)F)c3)CC2)cc1 | -9.07% (inactive)
NNC(=O)c1ccc(O)cc1 | 1.26% (inactive)
C[C@]12Cc3cn4c(nc3C=C1CCC1C2CC[C@@]2(C)[C@H]1CC[C@@]2(O)C#N)nc1ccccc14 (stereo not given in full) | 32.2% (inactive)
COC(=O)N1CCN(C(=O)Cc2ccc(Cl)c(Cl)c2)C(CN2CCCC2)C1 (stereo not given) | 3.29% (inactive)
CCN(CCCl)Cc1ccccc1Br | 3.58% (inactive)
c1ccc2c(N3CCNCC3)cccc2c1 | -4.97% (inactive)
COc1ccc2c(c1)C13CCCCC1C(C2)N(C)CC3 (stereo not given) | 5.26% (inactive)
CCCN1CCC[C@@H](c2cccc(O)c2)C1 | 3.03% (inactive)
O=[N+]([O-])c1ccc2nc(N3CCNCC3)ccc2c1 | -8.43% (inactive)
CC12NC(Cc3ccccc31)c1ccccc12 (stereo not given) | -5.61% (inactive)
COc1ccc2c(c1)[C@@]13CCCC[C@H]1[C@@H](C2)NCC3 | -2.09% (inactive)
CN(N=O)c1cc(O)ccc1O | 4.72% (inactive)
CC(N)Cc1c[nH]c2ccc(O)cc12 (stereo not given) | 2.6% (inactive)
C[N+](C)(C)CC#CCN1CCCC1=O | -1.65% (inactive)
CCS(=O)(=O)Nc1cccc(C(=C2CCCCC2)c2cnc[nH]2)c1 | 2.71% (inactive)

SMILES | fluorescence change
CCCCCCCCCCCCCC(=O)O[C@@H]1[C@@H](C)[C@@]2(O)[C@@H](C=C(CO)C[C@@]3(O)C(=O)C(C)=C[C@@H]23)C2C(C)(C)[C@@]21OC(C)=O (stereo not given in full) | -25.9% (inactive)
CC1(C(=O)O)C2CCC(O2)C1(C)C(=O)O (stereo not given) | 1.86% (inactive)
COc1ccc(OC)c(C(O)C(C)N)c1 (stereo not given) | 3.54% (inactive)
NC(N)=NOCC[C@H](N)C(=O)O | -1.82% (inactive)
C[C@H](N)Cc1cccc(C(F)(F)F)c1 | -1.59% (inactive)
CCCN(CCC)C1CCc2cccc(O)c2C1 (stereo not given) | 0.492% (inactive)
N[C@@H](Cn1oc(=O)[nH]c1=O)C(=O)O | 3.74% (inactive)
C[N+]1(C)CCN(c2ccccc2)CC1 | 0.494% (inactive)
NNC(N)=O | -0.488% (inactive)
C[N+](C)(C)CC#CCOC(=O)Nc1cccc(Cl)c1 | 5.31% (inactive)
Cc1o[nH]c(=O)c1CC(N)C(=O)O (stereo not given) | 0.0426% (inactive)
CCCCCCC(C)(C)c1ccc([C@@H]2C[C@H](O)CC[C@H]2CCCO)c(O)c1 | -27.6% (inactive)
N[C@@H](Cn1ccc(=O)[nH]c1=O)C(=O)O | 4.2% (inactive)
N[C@@H](CCl)C(=O)O | 3.1% (inactive)
CN1C2CCC1CC(OC(c1ccccc1)c1ccccc1N)C2 (stereo not given) | 4% (inactive)
C=CCN(C1=NCCN1)c1c(Cl)cccc1Cl | 2.93% (inactive)
C[Se]C[C@H](N)C(=O)O | 2.53% (inactive)
CCNC(=O)[C@H]1O[C@@H](n2cnc3c(N)ncnc32)[C@H](O)[C@@H]1O | 2.64% (inactive)
CN1CCc2cc(O)cc3c2[C@H]1Cc1ccc(O)c(O)c1-3 | 4.49% (inactive)
OCc1cnc[nH]1 | 5.69% (inactive)
